Results on 54 compounds are retold here after ChEMBL document CHEMBL4513216, “Probing the Open Global Health Chemical Diversity Library for Multistage-Active Starting Points for Next-Generation Antimalarials” (ACS Infect Dis, 2020).

In all, about 69,000 compounds went through this assay and about 8,600 (12%) showed an effect of 50% or more. What follows is part of a selection rich in strong results, with near analogues and random picks from the rest.

For the experiment, the system named is Plasmodium berghei. Kind of experiment: Screen against P. berghei liver stage (PbLuc), transformed with Luciferase, at 10uM. The experiment is classed as functional, HepG2. To be noted: tested at 10 uM.
For the compound `CS(=O)(=O)c1cc(NC(=O)COc2ccccc2F)cc(C(=O)O)c1`, the INHIBITION was 1.98%. With `O=C(CCC1CCCC1)N1CCC(c2cc3ncccc3c(O)n2)CC1`, the INHIBITION turned out to be 55.6%.

Turning to `c1ccc(Cc2cccc(C3CCCN3C3CCOCC3)n2)cc1` (centres undefined), the INHIBITION amounted to 32.921%.

On to `CCc1nc(C(=O)N2CC(C)CN(C)c3ccccc32)c[nH]1` (centres undefined), for which the INHIBITION is given as -15%. For `COc1ccc(CN(Cc2cn(C)nc2C)CC2CCCO2)c(OC)c1` (centres undefined) the value was 21.9%. For `Cc1cc(NCc2cn(C)nc2-c2cccnc2)n(C)n1` the value was -17.1%; for `Cc1cc(C(=O)Nc2ccn(CCCN3CCCC3)n2)no1`, 38.4%.

Regarding `O=C1CC2(CCN(S(=O)(=O)c3cccs3)C2)CN1c1ccccc1` (centres undefined), the INHIBITION came to -0.104%. Consider `CC(C)CN1Cc2c(C(=O)N(C)C)ncn2-c2ccccc2S1(=O)=O`, for which the INHIBITION is listed as 5.69%.

`Cc1ncnc(NCC(C)N(C)c2ccccc2)c1C` (centres undefined): the INHIBITION is given as 68.6%.

Consider `Cn1cc(C(=O)NCC(Cc2cccc(F)c2)N2CCCCC2=O)nn1` (centres undefined), for which the INHIBITION is 6.83%. `CN(C)c1ncc(-c2ccc(C(N)=O)cc2)c(C2CCNC2)n1` (centres undefined): the INHIBITION is 6.33%. Turning to `N#CC1(NC(=O)c2c(F)ccc(OC(F)F)c2F)CCOCC1`, the INHIBITION is listed as -11.7%.

With `CCCc1nc(C)c(CNc2nc(C)nc3oc(C)nc23)s1`, the INHIBITION was found to be 48.9%. Consider `Cc1cnccc1CN(C)C(=O)c1ccc(Cn2cnnn2)cc1`, for which the INHIBITION worked out at 54.9%. For `CCc1nc2n(n1)CC(NCC1=Cc3ccc(OC)cc3OC1)CC2` (centres undefined) the value was 32.3%.

As for `O=C(NCC1CC1)[C@H]1CC[C@@H]2[C@@H](CCN2Cc2ccoc2)O1`, the INHIBITION came to 26.8%. For `NC(=O)COc1cccc(CN2CCc3cncnc3C2)c1` the value was 11.2%; for `c1ccc(COC[C@H]2CC[C@H]3[C@H](CCN3Cc3cccs3)O2)nc1`, 49.7%; for `CC(=O)N1CCC2(C1)c1ccccc1S(=O)(=O)N2CCC(C)C` (centres undefined), -61.6%. With `CNC(=O)C1Cn2ccnc2C2(CCN(Cc3cccs3)CC2)O1` (centres undefined), the INHIBITION came out at 46.2%. `O=C1CCCN1c1cccc(N2CCC(NCCc3cscn3)CC2)c1`: the INHIBITION was 14.3%. `Cc1nn(C)c(C)c1C1CCCN1C(=O)c1ccnc(N(C)C)c1` (centres undefined): the INHIBITION came to -4.16%. For `Cc1cc(C)nc(C2CCN(C3CCCCC3)C2)n1` (centres undefined) the value was -36.4%; for `Cc1noc(C)c1CN(C)C(=O)CCn1c(=O)n(C)c2ccccc21`, -6.61%. `CN(C)CCN1CCO[C@H]2CN(C(=O)c3ccsc3)C[C@H]21`: the INHIBITION is 6.67%. For the compound `Cc1ccsc1CNC1CCCN(Cc2noc(C3CC3)n2)C1` (centres undefined), the INHIBITION is listed as 31.8%. For `COCCNC(=O)NC1(c2nc(-c3ccncc3)no2)CCCCC1` the value was 56.3%; for `Fc1ccc(CN2C[C@@H]3OCCN(CC4CCCO4)[C@@H]3C2)cc1` (some centres undefined), 68.4%. In the case of `CCN1CCN(CCNC(=O)c2sc(C)nc2C)CC1`, the INHIBITION is 1.75%.

Turning to `CC(C)(O)CCc1cccc(C(=O)N2CCC3(CCOCC3)CC2)c1`, the INHIBITION stood at -147%. Regarding `Cc1ccc(C)c(OCC(O)CN(C)CC(=O)Nc2cc(C)on2)c1` (centres undefined), the INHIBITION amounted to 84.3%.

Consider `CCc1cc(O)nc(C2CCCN2C(=O)c2cc(CC)on2)n1` (centres undefined), for which the INHIBITION is recorded as 51.5%.

Take `Cn1nnnc1SCc1cc2c(cc1Cl)OCO2`: the INHIBITION is on record as 25.2%.

In the case of `CC(C)N1CCCC2(CCN(Cc3noc(C4CCCC4)n3)C2)C1=O` (centres undefined), the INHIBITION is on record as 70.2%.

In the case of `CN(C)C(=O)COC[C@]12COC[C@H]1CN(CCc1ccccc1)C2`, the INHIBITION is given as 24.3%. Consider `COCCN1CC[C@@H]2OC(COCC(=O)N3CCCC3)CC[C@@H]21` (some centres undefined), for which the INHIBITION is listed as -36%. For `Cc1c(CN2C[C@H](O)[C@@H](N3CCOCC3)C2)[nH]c2ccc(F)cc12` the value was 63.1%. For `CC(=O)Nc1nc(C)c(S(=O)(=O)NCCc2ccccn2)s1`, the INHIBITION is reported as -1.85%. For `CCN(CC)C(=O)Cn1cc(-c2nc(-c3ccccc3C)no2)nn1`, the INHIBITION was -19.1%. As for `COCCN1CC(C(=O)N(CCN(C)C)Cc2ccc(C)s2)CC1=O` (centres undefined), the INHIBITION is listed as 38.3%. For `COCCCNC(=O)CN(C)C(=O)CN(C)c1ccc(C#N)cn1` the value was -12.1%. In the case of `Cc1cc(CNCC2Cn3nnc(C)c3CO2)oc1C` (centres undefined), the INHIBITION is 60%. Turning to `CC(C(=O)Nc1ccccn1)n1ccc(C(F)(F)F)n1` (centres undefined), the INHIBITION amounted to 11%. Turning to `CS(=O)(=O)NCc1cnc2n1CCN(Cc1ccco1)CC2`, the INHIBITION is reported as 38.5%. For `CCOCC1c2c(ncn2C)CCN1C(=O)c1cscn1` (centres undefined) the value was 60.2%. As for `CC(Cc1ccccc1F)NC(=O)CCC1=NC(=C2N=CN=N2)NO1` (centres undefined), the INHIBITION is 60.4%.

`COc1ccc2nnc(CCCC(=O)NCc3ccccc3F)n2n1`: the INHIBITION worked out at -6.09%. `COCCN(C)C[C@@H]1CCC[C@@H]2CN(Cc3ccc(OC)nc3)C[C@@H]21`: the INHIBITION is 20.1%. For `Cc1cccc(Cn2cc(C)c(N)n2)c1` the value was 2.6%; for `COCc1ccc(C(=O)N(CCC#N)Cc2ccccn2)cc1`, 44%. For `Cc1ccccc1CNC(C)c1ccc(OCC(=O)NC2CC2)cc1` (centres undefined) the value was 7.08%; for `CCc1cnc(NCCS(=O)(=O)CC(C)C)nc1`, 53.7%; for `CCN1CC2(CCC1=O)CCN(CCOc1ccc(F)cc1)CC2`, 10.1%.
